Each structure is given as a SMILES string. Results filed as inconclusive are left out. A number with no mark means an inactive call. Calls of active or inactive are those of the source. Calls come from the whole dose curve; as a rule, active = well fitted cell-killing curve with a large enough effect; inconclusive = small, poorly fitted or top-dose-only effect, or effect the other way; inactive = flat fitted curve, though single readings scatter.
% is set by controls: 0 for no effect and ±100 for the full control effect; potency is the fitted concentration of half-maximal effect.

The test concerns Es-2. The experiment in a line: Primary qHTS to identify gynecologic anti-cancer compounds using libraries of approved drugs and bioactive compounds (AID 1345084). Note: nearly all actives have a fitted effect of over 55% in size. Conditions: Gynecologic cancer cell panel viability, ATPlite luminescence, 48 h; series mostly up to 57.5 µM; activity change, negative = cytotoxicity: at the top concentration. The method, boiled down: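 48 h compound exposure at 37 C, 5% CO2; five-point qHTS. ATPlite luminescence readout of cell ATP.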
In general terms: Quantitative high-throughput screening tests each substance at several concentrations.
As to `C[n+]1c2cc(N)ccc2cc2ccc(N)cc21` (tested in a mixture with another compound), the Potency is 15.8 µM (active).
`CC(=O)c1ccc2c(c1)N(CCCN1CCC(CCO)CC1)c1ccccc1S2`: the “activity change, negative = cytotoxicity” value is -10.3%.
In the case of `COc1cc2c(cc1OC)C(C(C(=O)N(CCc1ccc(OC)c(OC)c1OC)CCc1ccc(OC)c(OC)c1OC)c1ccccc1)=NCC2` (centres undefined), the “activity change, negative = cytotoxicity” value is -0.0794%.
On the same count and under the same terms, in the case of `C[C@H]1C[C@H]2[C@@H]3CCC4=CC(=O)C=C[C@]4(C)[C@@]3(Cl)[C@@H](O)C[C@]2(C)[C@@]1(O)C(=O)CO` it was -0.245%; in that of `CCCCOc1ccc(OCCCN2CCOCC2)cc1`, -5.17%.
On to `CC(=O)[C@H]1CC[C@H]2[C@@H]3C[C@H](C)C4=CC(=O)CC[C@]4(C)[C@H]3[C@@H](O)C[C@]12C`, for which the “activity change, negative = cytotoxicity” value was 6.83%.
As to `O=C(OCC(O)CO)c1ccccc1Nc1ccnc2cc(Cl)ccc12` (centres undefined), the “activity change, negative = cytotoxicity” value was -1.97%.
Regarding `CC(=O)N/N=C/c1ccc([N+](=O)[O-])o1`, the “activity change, negative = cytotoxicity” value is -24.4%.
In the case of `COc1cc2c(cc1OC)[C@@H]1CC(=O)[C@@H](CC(C)C)CN1CC2`, the “activity change, negative = cytotoxicity” value was 6.87%.
As for `C=C1C[C@H]2[C@@H]3C=C(C)C4=CC(=O)CC[C@]4(C)[C@H]3CC[C@]2(C)[C@@]1(OC(C)=O)C(C)=O`, the “activity change, negative = cytotoxicity” value is 5.58%.
Still for that read-out and setting: in the case of `CN(C)CCCOc1nn(Cc2ccccc2)c2ccccc12` it was 0.0295%; in that of `CC(=O)Oc1ccc(C(c2ccc(OC(C)=O)cc2)c2ccccn2)cc1`, -4.54%; in that of `C=C1C(=C/C=C2\CCC[C@]3(C)[C@@H]([C@H](C)/C=C/[C@@H](O)C4CC4)CC[C@@H]23)C[C@@H](O)C[C@@H]1O`, 2.51%.
Consider `CN(C/C=C/c1ccccc1)Cc1cccc2ccccc12`, for which the “activity change, negative = cytotoxicity” value is -16.8%.
On the same count and under the same terms, in the case of `OC(CCN1CCCCC1)(c1ccccc1)c1ccccc1` it was 5.44%; in that of `CN1CCC(=C2c3ccccc3Sc3ccccc32)CC1`, -21.7%.
Consider `CC1(C)O[C@@H]2C[C@H]3[C@@H]4CCC5=CC(=O)CC[C@]5(C)[C@@]4(F)[C@@H](O)C[C@]3(C)[C@]2(C(=O)CCl)O1`, for which the “activity change, negative = cytotoxicity” value is 18.6%.
`c1ccc(OCc2ccc(CCCN3CCOCC3)cc2)cc1`: the “activity change, negative = cytotoxicity” value was -21.4%.
Take `COC1=CC(=O)C[C@@H](C)[C@]12Oc1c(Cl)c(OC)cc(OC)c1C2=O`: the “activity change, negative = cytotoxicity” value was -6.66%.
With `COc1cccc2c1C(=O)c1c(O)c3c(c(O)c1C2=O)C[C@@](O)(C(C)=O)C[C@@H]3O[C@H]1C[C@H](N)[C@H](O)[C@H](C)O1`, the Potency is 0.708 µM (active).
Regarding `CCCCCCCCCCCCCCCC[N+](C)(C)CC`, the Potency was 28.2 µM (active).
Consider `O=C1[C@H]2CCCC[C@H]2C(=O)N1CCCCN1CCN(c2nsc3ccccc23)CC1`, for which the “activity change, negative = cytotoxicity” value is 1.93%.
On the same count and under the same terms, in the case of `CN(C)C(=S)SC(=S)N(C)C` it was -2.93%; in that of `CC1(C)O[C@@H]2C[C@H]3[C@@H]4C[C@H](F)C5=CC(=O)C=C[C@]5(C)[C@H]4[C@@H](O)C[C@]3(C)[C@]2(C(=O)CO)O1`, -1.52%; in that of `CCOC(=O)[C@H](CCc1ccccc1)N[C@@H](C)C(=O)N1Cc2ccccc2C[C@H]1C(=O)O`, 5.1%.
As for `C=C(CC)C(=O)c1ccc(OCC(=O)O)c(Cl)c1Cl`, the “activity change, negative = cytotoxicity” value is -23.4%.
Regarding `Oc1ccc(Cl)c2cccnc12`, the “activity change, negative = cytotoxicity” value was 5.74%.
The same measure, in the same setting: in the case of `C/C=C(/C(=C/C)c1ccc(O)cc1)c1ccc(O)cc1` it was 0.167%; in that of `C[C@@H]1C[C@H]2[C@@H]3CCC4=CC(=O)C=C[C@]4(C)[C@@]3(F)[C@@H](O)C[C@]2(C)[C@H]1C(=O)CO`, -9.77%.
Take `c1ccc(CNCCNCc2ccccc2)cc1`: the “activity change, negative = cytotoxicity” value is 2.42%.
For the molecule `CCCCCC=CCC=CCCCCCCCC(=O)OCC`, the “activity change, negative = cytotoxicity” value was -0.28%.
Consider `COc1ccc(CN2CCN(C(c3ccc(F)cc3)c3ccc(F)cc3)CC2)c(OC)c1OC`, for which the Potency result is “inactive”.
Consider `CN(C)CC/C=C1\c2ccccc2Sc2ccc(Cl)cc21`, for which the “activity change, negative = cytotoxicity” value is -13.6%.
As to `CCN(CCCc1ccccc1)CCCc1ccccc1`, the “activity change, negative = cytotoxicity” value was -3.79%.

(Values after PubChem BioAssay (NCATS).)
